Assay outcomes: PubChem BioAssay, National Center for Advancing Translational Sciences (NCATS)
A549 viability – A549 cytotoxicity, counter-screen for Nrf2 inhibitors. Potency, µM (series often up to 46 µM), for inactives: at the highest dose activity change, negative = cytotoxicity, usual class: inhibitors. actives 0.16% (n = 390,000). A549 ARE-Fluc cells, CellTiter-Fluor viability, 18-24 h. AID 504648; further: on the % scale 0 is the no-effect control and ±100 the full control effect
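A549 ARE-Fluc cells in 5% FBS OPTI-MEM, 5000 cells/well, rested 2 h then exposed to compounds in concentration-response for 18-24 h at 37 °C. Viability by CellTiter-Fluor fluorescence (Ex 405/Em 525) after 30 min; luciferase luminescence (BugLite, 15 min, RT) read afterwards.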
Nrf2 block – inhibitors of Nrf2 signaling. A549 ARE-Fluc reporter, luciferase luminescence, 18-24 h. Potency, µM (titrated, usually from 46 µM), for the others: at the highest dose activity change, negative = inhibition, most hits filed as inhibitors. actives 2.1% (n = 360,000). AID 504444; further: on the % scale 0 is the no-effect control and ±100 the full control effect; nearly all actives have a fitted effect of over 60% in size
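In this cell-based qHTS, ARE-driven firefly luciferase in A549 cells reports Nrf2 activity; the luminescent signal after BugLite lysis is the measured value, with a prior CellTiter-Fluor read for cell health.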
HepG2 viability – counter-screen for TGF-b inhibitors: cytotoxicity in HepG2 cells; HepG2 CAGA-GFP viability, ATP luminescence, 18 h; Potency, µM (top dose mostly 46.1 µM), for inactives: top-dose activity change, negative = cytotoxicity, usual class: cytotoxic; actives 0.76% (n = 410,000); AID 588856
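CellTiter-Glo luminescence gave cytotoxicity after 18 hours at 37 degrees C. The cells were HepG2 CAGA-GFP in 1% FBS DMEM, stimulated with 500 pg/mL TGF-beta after compound addition. %Activity was normalised to no-cell wells (complete cell-killing) and DMSO (no toxicity), and curves were fitted and classified.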
Nrf2 activator – activators of Nrf2 (ARE) signaling; AREc32 ARE-luciferase reporter (MCF7-derived line), luminescence, 24 h; Potency, µM (highest dose often 46.1 µM), for the others: at the top dose activation, most hits filed as activators; actives 0.31% (n = 410,000); AID 624171; further: % of control where 0% means no effect; nearly all actives have a fitted effect of over 65% in size
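ARE-driven firefly luciferase activity in AREc32 cells measured after a 24 hr compound exposure at 37 deg C, using Steady-Glo reagent and a 30 min room-temperature hold.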
TGFb inhibitor – TGF-b pathway inhibition; actives 1.2% (n = 410,000); Potency, µM (top dose mostly 46.1 µM), for the others: at the top dose activity, negative = inhibition, usual class: inhibitors; HepG2 CAGA-GFP TGF-b/SMAD3 reporter, GFP fluorescence, 18 h; TGF-beta stimulated, 500 pg/mL final; AID 588855; further: on the % scale 0 is the no-effect control and ±100 the full control effect; nearly all actives have a fitted effect of over 65% in size
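Smad-responsive CAGA-GFP expression was quantified in HEPG2 cells exposed to compounds and 500 pg/mL final TGF-beta for 18 h at 37 degrees C; unstimulated wells defined full inhibition.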
* marks the source's active call; other numbers are inactive results; ? = inconclusive; . = not tested or not shown; ! = not confirmed by another sample; [ ] = another dose, or the depositor's remark. Most compounds without a hit are left out; they make up all but 3.6% or so of the library. The call rests on the fitted dose curve; in most records, active means well fitted curve in the direction sought with a large enough effect; inconclusive means small, poorly fitted or top-dose-only effect, or another doubt; inactive means no such curve, though single readings can be large; an effect the other way counts as inactive or inconclusive. Potency means the concentration at half of the fitted maximal effect.

SMILES	A549 viability	Nrf2 block	HepG2 viability	Nrf2 activator	TGFb inhibitor
CCOc1ccc(S(=O)(=O)N2CCCC(C(=O)N3CCN(c4ccccc4)CC3)C2)cc1 (stereo unspecified)	-18.2%	23.1µM*	30.6%	-0.1%	?
N#Cc1ccccc1NC(=O)c1ccccc1OCC(=O)Nc1ccc2c(c1)oc1ccccc12	2.7%	?	-15.8%	3.3%	-24.1%
NC(CCc1ccccc1)c1csc(Nc2ccc(C(=O)NCCO)cc2)n1 (stereo unspecified)	.	.	-1.4%	4.5%	-4.7%
NS(=O)(=O)c1ccc(NC(=O)COC(=O)C2(c3ccccc3F)CCCC2)cc1	?	20.6µM*	-28.7%	0.4%	-2.9%
COc1ccccc1N(CC(=O)NCCSCc1ccccc1)S(=O)(=O)c1ccc(C)cc1	-2.5%	14.6µM*!	5.7%	-0.1%	?
O=C(c1ccccc1)C(CCc1ccccn1)CCc1ccccn1	-1.0%	?	-6.0%	3.0%	3.6%
CCN1CCN(C(=O)CN2C(=O)COc3ccc(S(=O)(=O)N4CCOCC4)cc32)CC1	-0.6%	-8.8%	21.8%	1.9%	-1.3%
COC(=O)c1cc(OC)c(OC)cc1NC(=S)N1CCOCC1	1.8%	1.1%	-14.4%	-0.2%	1.2%
CCCN1CCC(NCc2cn(C)nc2-c2ccc(Oc3ccccc3)cc2)CC1	-9.1%	-12.7%	1.26µM*	-2.7%	?
COc1ccc(N(C)S(=O)(=O)c2cccc(C(=O)NCC3CCCCC3)c2)cc1	-4.1%	-14.7%	-0.2%	0.5%	-14.9%
Clc1cc2nc[nH]c2cc1Cl	0.9%	-1.4%	4.7%	1.9%	-0.6%
COc1cc(NC(=O)Nc2nc(C(N)Cc3ccc(C(F)(F)F)cc3)cs2)cc(OC)c1OC (stereo unspecified)	.	.	-106.5%	-4.4%	11.2µM*
CC1(C)CCC(c2ccc(Cl)cc2)=C(CN2CCN(c3ccc(C(=O)NS(=O)(=O)c4ccc(N[C@H](CCN5CCOCC5)CSc5ccccc5)c(S(=O)(=O)C(F)(F)F)c4)cc3)CC2)C1	.	.	5.62µM*	.	?
COc1cc(NC(=O)CN2c3ccccc3CC2C)cc(OC)c1OC (stereo unspecified)	-0.4%	?	-23.5%	-0.2%	3.2%
Cc1ccccc1OCC(=O)Nc1ccc(N2CCN(C(=O)c3ccco3)CC2)cc1	-23.4%	14.6µM*	-23.7%	3.0%	-10.5%
Cc1ccc(S(=O)(=O)NCCSCc2ccccc2)cc1	3.2%	.	-24.0%	0.6%	-1.2%
Cc1ccc(CN2C(=O)C(O)(c3c[nH]c4ccccc34)c3cc(Cl)ccc32)cc1 (stereo unspecified)	?	-26.6%	12.6µM*	-3.4%	2.82µM*
CC(C)(C)OC(=O)N1CCC(c2c(C(=O)N3CCN(c4ncccn4)CC3)cnn2-c2ccccc2)CC1	-1.5%	33.3%	-5.0%	-0.4%	1.2%
C=Cc1ccc(Cn2c(C(=O)O)c(CNCc3ccc(F)cc3)c3ccc(C)cc32)cc1	?	-2.3%	-107.2%	-2.2%	12.6µM*
O=C(COc1ccccc1/C=C\c1[nH]c(=O)[nH]c(=O)c1[N+](=O)[O-])Nc1ccccc1	-12.0%	-0.9%	-2.3%	-0.6%[9.22 µM]	-11.9%
COc1cccc(OCc2cc(C(=O)N(Cc3nccn3C)C(C)C)no2)c1	0.0%	-33.6%	0.0%	-0.6%	-10.9%
O=C1C(Cl)=C(N2CCCCC2)C(=O)N1c1ccccc1Cl	14.1%	.	14.7%	2.6%	0.8%
CC1(C(=O)NS(=O)(=O)c2ccccc2)CCN1C(=O)Cc1ccccc1Cl (stereo unspecified)	.	.	-1.1%	0.2%	6.8%
